Assay results from PubChem BioAssay (NCI).
About 79,000 compounds went through this panel and 15% of them were active in at least one assay; those are over-represented in the sample as a whole. Cut-off read from the data, not from the text of the source: active = growth inhibition above about 70%; inactive = the rest.

How the values were obtained:
[1] = NCI Yeast Anticancer Drug Screen. Data for the rad50 strain (AID 155);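 note: 0% = growth of vehicle-only cultures of the same strain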; settings: S. cerevisiae rad50 strain growth inhibition; at 50.0 µM; active compounds read high
How it was run: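 Vehicle-treated cultures provide the reference for the growth inhibition reported for compound-exposed, repair-deficient yeast.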

[2] = NCI Yeast Anticancer Drug Screen. Data for the mec2-1 strain (AID 157); settings: S. cerevisiae mec2-1 strain, at 50.0 µM, active compounds read high
How it was run: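 Readout is yeast growth inhibition, normalised to vehicle-treated controls, in the mec2-1 strain exposed to compound.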

[3] = NCI Yeast Anticancer Drug Screen. Data for the sgs1 mgt1 strain (AID 161);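 note: 0% = growth of cultures given vehicle only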; settings: S. cerevisiae sgs1 mgt1 strain, at 50.0 µM, active compounds read high
How it was run: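 Growth of a repair-deficient yeast mutant was monitored after compound treatment and expressed as inhibition relative to vehicle-treated cultures.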

[4] = NCI Yeast Anticancer Drug Screen. Data for the cln2 rad14 strain (AID 165);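 note: 0% = growth equal to vehicle treated cultures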; settings: S. cerevisiae cln2 rad14 strain, at 50.0 µM, active compounds read high
How it was run: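 Relative to vehicle controls, growth inhibition of compound-treated cln2 rad14 yeast was recorded.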

[5] = NCI Yeast Anticancer Drug Screen. Data for the bub3 strain (AID 167); settings: S. cerevisiae bub3 mutant strain, at 50.0 µM, active compounds read high
How it was run: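 Mutant yeast screening strain plus compound; vehicle-treated cultures serve as the 0% inhibition reference.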

[6] = NCI Yeast Anticancer Drug Screen. Data for the mlh1 rad18 strain (AID 175); settings: S. cerevisiae mlh1 rad18 strain growth inhibition; at 50.0 µM; active compounds read high
How it was run: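 Test agents were incubated with a yeast strain of defined genotype (DNA damage repair defect). Inhibition of growth was derived by comparison with vehicle-exposed cultures.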

Measured: growth inhibition

N#Cc1ccc(CC(O)(c2ccccc2)c2ccccc2)cc1
inactive: [1] 4.6% | [2] -1.25% | [3] -1.3% | [4] -12.6% | [5] 3.25% | [6] -9.7%

O=C(Nc1ccccc1)c1cc2ccccc2oc1=O
inactive: [1] 6.95% | [2] -2.65% | [3] -4.5% | [4] 4.75% | [5] -13.2% | [6] 9.55%

Cc1cc2c(cc1C)NC1C(=O)C(c3ccccc3Cl)OC1=N2 (stereo not given)
inactive: [1] -1.2% | [2] -10.4% | [3] -2.4% | [4] 4.55% | [5] 0.55% | [6] 3.15%

Clc1cccc(C=NC23CC4CC(CC(C4)C2)C3)c1Cl
inactive: [1] -20.2% | [2] -36.5% | [3] -40.3% | [4] -6% | [5] -22.6% | [6] -10.2%

Cc1cccc(NC(=O)c2c(Cl)c(Cl)c(Cl)c(Cl)c2C(=O)O)c1C
inactive: [1] 9.8% | [2] 2% | [3] 2.6% | [4] -35.5% | [5] 5.8% | [6] 8.95%

CCOC(=O)C1=CC(C)(C(=O)OCC)Nc2c(nc(N)[nH]c2=O)N1 (stereo not given)
inactive: [1] -42.5% | [2] -12.9% | [3] -8.35% | [4] 4.35% | [5] -35.3% | [6] -19.9%

COC(=O)C1=C(C(=O)OC)C2(C3C(SC)=CC(C)(C)CC3S1)N(Cc1ccccc1)CCN2Cc1ccccc1 (stereo not given)
inactive: [1] -7.65% | [2] -5.25% | [3] -9.95% | [4] 9.05% | [5] -8.7% | [6] -27.2%

Cc1ccc(S(=O)(=O)n2cnc(CC(NC(=O)C3CCC(=O)N3C(=O)OCc3ccccc3)C(=O)N3CCCC3C(=O)NN)c2)cc1 (stereo not given)
inactive: [1] -38.9% | [2] -43.1% | [3] -30.8% | [4] -9.95% | [5] -30.9% | [6] -18.2%

Cc1cc(-c2ccccc2N)nc2ccccc12
inactive: [1] 47.5% | [2] 2.35% | [3] 30.4% | [4] 31.3% | [5] 15.9% | [6] 26.6%

O=C1/C(=C/c2ccccc2)Oc2cc(O)ccc21
inactive: [1] 31.9% | [2] -13.8% | [3] 33% | [4] 30.4% | [5] 27.4% | [6] 34.9%

CC(=O)Nc1cc2cc(N)ccc2oc1=O
inactive: [1] -6.2% | [2] 0.4% | [3] 8.9% | [4] 10.4% | [5] 15.2% | [6] 16.6%

Oc1cccc(NCNC2Nc3ccccc3N2)c1
inactive: [1] 6.5% | [2] 14.7% | [3] -1.4% | [4] -11.1% | [5] 9.7% | [6] 13.6%

COc1c2cccc(Cl)c2cc2c(Cl)cccc12
inactive: [1] 6.3% | [2] -6.15% | [3] 1.3% | [4] 18.8% | [5] -11.2% | [6] 12.5%

CC1=NNC(=O)CC1C(O)c1ccccc1 (stereo not given)
inactive: [1] -31.1% | [2] 3.65% | [3] -12.1% | [4] 3% | [5] -8.45% | [6] -11.4%

Cc1cc(N2CCCCC2)nc2ccccc12
inactive: [1] 4.95% | [2] -4.4% | [3] -18.6% | [4] -3.9% | [5] -1.85% | [6] 9.25%

CCC(C(=O)O)C(=O)O
inactive: [1] -16.9% | [2] -38.4% | [3] -23.7% | [4] 14.3% | [5] -7.75% | [6] 10.3%

CCN(CC)CCN1C(=O)NC2(CCCCC2)C1=O
inactive: [1] 19.5% | [2] -0.8% | [3] 18.8% | [4] 16% | [5] 10.6% | [6] 20.8%

CC1(C)CC(=O)C(CC(C(=O)C(=O)Nc2cc(C(F)(F)F)ccc2Cl)C(=O)c2ccco2)C(=O)C1 (stereo not given)
inactive: [1] -1.55% | [2] 30.1% | [3] 18.9% | [4] -22.4% | [5] 13% | [6] 19.1%

CC1=CC[C@H]2C(C)=CC[C@@H](C(C)C)[C@@H]2C1
inactive: [1] 10.4% | [2] 6.05% | [3] 24.2% | [4] 21.6% | [5] 13.1% | [6] 17.4%

CCOC1(OCC)C(=O)N(c2ccc(Cl)c(Cl)c2)C(=O)N1c1ccc(Cl)c(Cl)c1
inactive: [1] 39.2% | [2] 1.4% | [3] -5.6% | [4] 7.5% | [5] -3.65% | [6] -0.45%

CCn1c2ccc(C=O)cc2c2cc([N+](=O)[O-])ccc21
inactive: [1] 6.25% | [2] -2.1% | [3] 7.2% | [4] -0.05% | [5] -4.7% | [6] 15.1%

O=C(O)c1cccc2c1-c1ccc(NC(=O)C(Cl)Cl)cc1C2=O
inactive: [1] 31% | [2] -1.65% | [3] -6.85% | [4] -5.7% | [5] 16.1% | [6] 12.1%

Cn1c(=O)[nH]c2c(c1=O)CCCS2
inactive: [1] 3.75% | [2] 6.4% | [3] 20.4% | [4] 0.65% | [5] -19.6% | [6] -10.1%

O=C(Nc1c(Cl)cccc1Cl)OCc1ccco1
inactive: [1] 7.5% | [2] -10.6% | [3] 24.1% | [4] 3.15% | [5] 23.4% | [6] 19.6%

COC(=O)C1CCc2c(OC)ccc(OC)c2C1=O (stereo not given)
inactive: [1] -2.75% | [2] -4.7% | [3] -3.65% | [4] 20.5% | [5] -2.45% | [6] -7.95%

CC(Oc1ccc(Br)cc1Br)C(=O)O (stereo not given)
inactive: [1] 4.1% | [2] -16.2% | [3] 1.2% | [4] 23.2% | [5] -14.5% | [6] 19.1%

Cc1cccc(C)c1NC(=O)C(=O)CC(=O)c1sc(Nc2c(C)cccc2C)nc1C
inactive: [1] 12.1% | [2] -10.9% | [3] 26.2% | [4] -22.9% | [5] 16.6% | [6] 16.9%

CCOc1ccc(Nc2nc(C)c(C(=O)CC(=O)C(=O)Nc3ccc(C(C)C)cc3C(C)C)s2)cc1
inactive: [1] -31.2% | [2] 10.1% | [3] 5.45% | [4] -14.8% | [5] -20% | [6] -38.4%

COc1ccc(N/N=C2\CCOc3ccc(C)cc3C2=O)cc1
inactive: [1] 53.6% | [2] 27.8% | [3] 42.5% | [4] 14.6% | [5] 52% | [6] 46.7%

O=S(=O)(Nc1ccccc1)c1cc(O)ccc1O
inactive: [1] -3.35% | [2] -11.2% | [3] -9.75% | [4] -12.1% | [5] -26.5% | [6] -9.85%

COc1ccccc1/C=N\NC(=O)c1ccccc1O
inactive: [1] 13.2% | [2] 11.6% | [3] 11.8% | [4] 21.5% | [5] 41% | [6] 11.3%

CCc1nc(N)nc(N)c1-c1ccc2c(c1)nnn2CCc1ccccc1
inactive: [1] 11.2% | [2] 0.1% | [3] 3.6% | [4] 10.7% | [5] 5.05% | [6] 16.1%

CC(NNC(=S)N1CCCC1)c1cccc[n+]1[O-] (stereo not given)
inactive: [1] 3.4% | [2] -2.85% | [3] 8.4% | [4] -4.9% | [5] 8.3% | [6] 13.9%

O=C(OCc1ccccc1)C1CCCN1C(=O)C(CSC(c1ccccc1)(c1ccccc1)c1ccccc1)NC(c1ccccc1)(c1ccccc1)c1ccccc1 (stereo not given)
inactive: [1] -5.5% | [2] -1.35% | [3] -0.8% | [4] -11.3% | [5] -7.55% | [6] 24.6%

C1=CC2C3CSCC3C1C1CC21 (stereo not given)
inactive: [1] 7.95% | [2] -7.85% | [3] -4.4% | [4] -35.1% | [5] -17% | [6] -3.05%

O=C(NNC(=O)c1cccc2ccccc12)c1cccc(Cl)c1
inactive: [1] 3.5% | [2] -41.5% | [3] -6.9% | [4] 4.05% | [5] -4.05% | [6] -13.9%

O=C(CC(=O)c1ccccc1)CC(Nc1ccccc1)c1ccccc1 (stereo not given)
inactive: [1] 58% | [2] 10% | [3] 46.1% | [4] -8.5% | [5] 7.55% | [6] 45.9%

C/C(CC(C)(C)C)=N/O
inactive: [1] -24.6% | [2] -5.2% | [3] -21.8% | [4] -78.7% | [5] -14.9% | [6] -12.9%

CCc1cccc(CC)c1NC(=S)NC(=O)c1ccc(Br)cc1
inactive: [1] -5.3% | [2] -1.25% | [3] -7.9% | [4] 8.3% | [5] -9.5% | [6] -9.75%

c1ccc(-c2nc3ccccc3nc2-c2ccc(Cc3ccc(-c4nc5ccccc5nc4-c4ccccc4)cc3)cc2)cc1
inactive: [1] 39.5% | [2] 19.1% | [3] 15.4% | [4] 21.2% | [5] -6.5% | [6] 25.1%
